Assay results: PubChem BioAssay (Tox21)
A number with no mark means an inactive call. Calls of active or inactive are those of the source. Calls follow the shape of the dose curve; as a rule, active = well fitted curve in the direction sought with a large enough effect in the repeat runs; inconclusive = weak or mixed curves; inactive = flat fitted curve, though single readings scatter.

Experiment: qHTS assay to test for compound auto fluorescence at 590 nm (red) in HepG2 cell free culture (AID 720684)
Settings: cell-free medium autofluorescence, red 540/590 nm; series mostly up to 91.3 µM; fluorescence, % of Rose Bengal: at the top concentration
Source text: U.S. Tox21 Program National Center for Advancing Translational Sciences [NCATS] NIH Chemical Genomics Center [NCGC] U.S. Environmental Protection Agency [EPA] National Institutes of Environmental Health Sciences [NIEHS] National Toxicology Program [NTP] U.S. Food and Drug Administration [FDA] Tox21 Assay Overview: Compound auto fluorescence often interferes with screening of the compound library against various biological targets and signaling pathways. Some of these compounds may have fluorophoric properties. Such properties may interfere with the assay outputs resulting in false positives and/or negatives. To decrease such complications and ensure the compound activities are relevant in terms of biological response, the Tox21 10K compound library was screened for auto fluorescence. From the fluorophores used as reporter signals in our screening assays, the auto fluorescence equivalencies of compounds against three fluorophores have been evaluated: Triamterene, Fluorescein and Rose Bengal sodium for blue, green and red fluorescence, respectively. The fluorescence intensities were measured using Excitation/Emission wavelengths at 405/460nm, 485/535nm and 540/590nm for blue, green and red labels, respectively. This assay includes the red fluorescence data.
Tox21 Assay Protocol Summary: 5 uL of culture medium (MEM containing 10% FBS) per well was dispensed into black wall/clear bottom 1536-well plates using a Multidrop Combi Dispenser (ThermoFisher Scientific, Waltham, MA). After 23 nL compound or DMSO vehicle was transferred into assay plate by a pintool work station (Kalypsys, San Diego, CA), fluorescence intensities in the assay plates were measured by an Envision (PerkinElmer, Shelton, CT) plate reader using three labels for measuring blue, green and red fluorescence at […] 460, 535 and 590nm respectively.
% is scaled to controls: 0 for no effect and ±100 for the full control effect.

| SMILES | fluorescence, % of Rose Bengal | outcome |
| --- | --- | --- |
| CCCCCCCCC1CCC(=O)O1 (stereo not given) | -0.0094% | – |
| Nc1ncnc(Nc2ccccc2)n1 | 0.0586% [at 46 µM] | – |
| CC(=O)CCCCn1c(=O)c2c(ncn2C)n(C)c1=O | -0.221% [at 18.6 µM] | – |
| CCCCCCCCCC(C)=O | -0.0055% [at 95.7 µM] | – |
| CO[C@@H]1[C@@H](OC(N)=O)[C@@H](O)[C@H](Oc2ccc3c(O)c(NC(=O)c4ccc(O)c(CC=C(C)C)c4)c(=O)oc3c2C)OC1(C)C | 0.235% [at 18.6 µM] | – |
| O=C(NCCN1CCOCC1)c1ccc(Cl)cc1 | – | inactive |
| COc1ccc(Br)c(C)c1 | 0.29% | – |
| CCO[Si](CCCS)(OCC)OCC | -0.148% | – |
| CC(=O)Nc1ccc(S(=O)(=O)Nc2ccc([N+](=O)[O-])cc2)cc1 | 0.43% [at 46 µM] | – |
| CCCCN | -0.0346% [at 46 µM] | – |
| CC(C)N(c1ccccc1)C(C)C | -0.0112% | – |
| CCCN1C[C@H](CSC)C[C@@H]2c3cccc4[nH]cc(c34)C[C@H]21 | 0.233% [at 46 µM] | – |
| CC(=O)/C=C/C1C(C)=CCC(C)C1(C)C (stereo not given) | -0.151% | – |
| CCC(CC)CO | -0.787% | – |
| COc1ccc(OC)c(Cl)c1 | -0.258% | – |
| CCCCCCCC/C=C\CCCCCCCC(=O)OCCCC | 0.134% [at 18.6 µM] | – |
| CC[C@H](C)C(=O)O[C@H]1C[C@H](O)C=C2C=C[C@H](C)[C@H](CC[C@@H](O)C[C@@H](O)CC(=O)O)[C@H]21 | – | inactive |
| O=C(OCC1(COC(=O)c2cccnc2)CCCC(COC(=O)c2cccnc2)(COC(=O)c2cccnc2)C1O)c1cccnc1 | -0.172% [at 46 µM] | – |
| CC1=C(C(=O)O)N2C(=O)[C@@H](NC(=O)[C@H](N)c3ccc(O)cc3)[C@H]2SC1 | -0.146% [at 18.6 µM] | – |
| CCCCCOC(=O)CCC | 0.229% | – |

| SMILES | fluorescence, % of Rose Bengal | outcome |
| --- | --- | --- |
| Cc1cc(Cl)c(C)cc1Cl | 0.0129% | – |
| CCCCC(CC)COCCO (stereo not given) | 0.001% | – |
| CCOC(=O)/C=C/c1ccccc1 | -0.225% | – |
| O=S(O)(O)=S | -0.0109% [at 3.72 µM] | – |
| C[C@H](CCC(=O)O)[C@H]1CC[C@H]2[C@@H]3C(=O)C[C@@H]4CC(=O)CC[C@]4(C)[C@H]3CC(=O)[C@]12C | -0.0457% [at 46 µM] | – |
| CC1=CCC(C(C)C)=CC1 | -0.251% | – |
| CCCCOCCOC(=O)COc1nc(Cl)c(Cl)cc1Cl | -0.122% | – |
| CCCC(=O)C(C)=O | -0.0265% | – |
| C=C(C)C(=O)OCc1ccccc1 | -0.112% | – |
| CCCCCCN | -0.0075% | – |
| c1ccc2nccnc2c1 | -0.0945% [at 95.7 µM] | – |
| C=C(C)C(=O)OCCOP(=O)(O)OCCOC(=O)C(=C)C | -0.0374% | – |
| O=C(OCC(COC(=O)c1cccnc1)(COC(=O)c1cccnc1)COC(=O)c1cccnc1)c1cccnc1 | -0.174% [at 46 µM] | – |
| Cc1cccc(C)c1NC(=O)c1ccccc1C(=O)O | 0.0221% [at 46 µM] | – |
| CC1(CO)CN(c2ccccc2)NC1=O (stereo not given) | -0.103% | – |
| COCCOCCOCCOCCO | 0.0365% | – |
| O=C(NCCc1c[nH]c2ccccc12)c1cccnc1 | -0.504% [at 46 µM] | – |
| O=C(NCC(O)CO)c1c(I)c(C(=O)NCC(O)CO)c(I)c(N(CCO)C(=O)CO)c1I (stereo not given) | 0.343% [at 18.6 µM] | – |
| COc1cc(N)ccc1C | 0.176% | – |
| NS(=O)(=O)c1ccc(NC(=O)CCC(=O)O)cc1 | 0.0163% [at 46 µM] | – |
